PLK1 PBD inh = inhibitors of human PLK1 polo-box domain binding. P53350. Plk1 PBD binding of FITC phosphopeptide, fluorescence polarization. Potency, µM, for inactives: max response, negative = inhibition, usual class: inhibitors. 360,000 tested, 2.8% active. AID 720504; further: series mostly up to about 57 µM; on the % scale 0 is the no-effect control and ±100 the full control effect; nearly all actives have a fitted effect of over 65% in size
JMJD2A Tudor = blocks the human JMJD2A Tudor domain | 390,000 tested, 4.4% active | Potency, µM (series often up to 114 µM), inactives show at the highest dose activity change, negative = inhibition, hits mostly inhibitors | O75164 | AlphaScreen JMJD2A-Tudor / H3K4me3 peptide binding | AID 504339; further: on the % scale 0 is the no-effect control and ±100 the full control effect; nearly all actives have a fitted effect of over 50% in size
Target sequence (O75164 whole entry, looked up, the tested form may be a part): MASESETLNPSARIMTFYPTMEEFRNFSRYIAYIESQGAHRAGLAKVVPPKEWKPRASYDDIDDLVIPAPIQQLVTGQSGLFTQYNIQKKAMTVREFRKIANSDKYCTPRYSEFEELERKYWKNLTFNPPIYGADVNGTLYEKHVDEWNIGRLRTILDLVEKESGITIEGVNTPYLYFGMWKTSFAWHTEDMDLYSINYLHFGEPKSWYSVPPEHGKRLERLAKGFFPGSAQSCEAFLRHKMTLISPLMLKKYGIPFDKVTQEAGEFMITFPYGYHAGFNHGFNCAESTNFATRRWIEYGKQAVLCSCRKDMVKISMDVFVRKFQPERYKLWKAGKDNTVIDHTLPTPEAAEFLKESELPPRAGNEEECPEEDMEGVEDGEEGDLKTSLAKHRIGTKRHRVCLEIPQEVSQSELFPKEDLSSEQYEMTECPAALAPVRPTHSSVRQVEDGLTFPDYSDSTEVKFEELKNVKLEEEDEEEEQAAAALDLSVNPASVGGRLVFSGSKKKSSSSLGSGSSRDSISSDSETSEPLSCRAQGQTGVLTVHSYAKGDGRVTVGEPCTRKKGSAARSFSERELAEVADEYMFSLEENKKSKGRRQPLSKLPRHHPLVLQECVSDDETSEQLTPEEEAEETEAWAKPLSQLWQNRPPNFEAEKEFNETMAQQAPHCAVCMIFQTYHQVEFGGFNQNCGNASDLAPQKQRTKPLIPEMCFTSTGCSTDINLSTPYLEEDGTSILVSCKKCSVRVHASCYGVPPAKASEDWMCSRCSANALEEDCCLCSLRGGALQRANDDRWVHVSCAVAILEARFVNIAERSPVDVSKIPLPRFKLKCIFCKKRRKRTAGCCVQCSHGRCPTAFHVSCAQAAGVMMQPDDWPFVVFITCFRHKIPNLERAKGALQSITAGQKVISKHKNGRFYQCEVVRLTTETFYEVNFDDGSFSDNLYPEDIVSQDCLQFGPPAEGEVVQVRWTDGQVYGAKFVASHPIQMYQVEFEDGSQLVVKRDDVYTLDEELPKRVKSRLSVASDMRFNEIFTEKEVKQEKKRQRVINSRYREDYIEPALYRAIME
G9a block = inhibitors of human histone lysine methyltransferase G9a; G9a H3K9 monomethylation, AlphaScreen, 2 h; Q96KQ7; 350,000 tested, 8.8% active; Potency, µM (doses to about 102 µM), for inactives: at the highest dose activity, negative = inhibition, actives largely listed as inhibitors; AID 504332; further: on the % scale 0 is the no-effect control and ±100 the full control effect; nearly all actives have a fitted effect of over 75% in size
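AlphaScreen read-out: biotin-H3K9 peptide (500 nM) methylation by 20 nM enzyme with 20 uM SAM, 2 h at room temperature after 15 min compound preincubation; anti-monomethyl H3K9 antibody plus donor/acceptor beads, 10 min dark.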
ALOX12 inh = inhibitors of human 12S-lipoxygenase ALOX12; P18054; purified 12hLO, xylenol orange hydroperoxide absorbance; Potency, µM (titrated, usually from 108 µM), for inactives: top-dose activity change, negative = inhibition, hits mostly inhibitors; 580,000 tested, 1.1% active; AID 1671190; further: on the % scale 0 is the no-effect control and ±100 the full control effect
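Hydroperoxide product was detected by ferrous iron/xylenol orange as the 573 to 405 nm absorbance ratio. Arachidonic acid at 40 uM (final) was turned over for 30 min at room temperature by 150 nM human 12hLO, pH 7.0 Hepes buffer, after 15 min compound preincubation.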
BAZ2B inh = blocks human BAZ2B | 360,000 tested, 4.4% active | AlphaScreen BAZ2B-H3K14Ac peptide displacement | Potency, µM (doses to about 114 µM), inactives show at the highest dose activity change, negative = inhibition, actives largely listed as inhibitors; further: on the % scale 0 is the no-effect control and ±100 the full control effect; nearly all actives have a fitted effect of over 60% in size
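In this displacement format the biotinylated H3(5-23) peptide acetylated at Lys14 serves as ligand at 50 nM, with BAZ2B at 50 nM in PBS pH 7.4 containing 0.01% Tween-20. Donor and acceptor beads are 10 ug/mL final.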
HP1b chromo inh = HP1-beta chromodomain-methylated histone interaction inhibition; P83916; 390,000 tested, 0.56% active; AlphaScreen HP1-beta / biotin-H3K9me3 peptide binding; AID 540317; Potency, µM (top dose mostly 114 µM), for inactives: at the top dose activity change, negative = inhibition, most hits filed as inhibitors; further: nearly all actives have a fitted effect of over 70% in size
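HP1-beta protein (50 nM final) preincubated 30 min at room temperature with biotinylated H3(1-18)K9me3 peptide (50 nM) in PBS pH 7.4, 0.01% Tween-20, then compound added for 30 min. AlphaScreen streptavidin donor/nickel chelate acceptor beads (10 ug/mL final), 30 min dark, luminescence read.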
Numbers without * were called inactive; ? = inconclusive; nt = no result given; [ ] = remark or other dose. Most compounds without a hit are left out; they make up all but 9% or so of the library. The call rests on the fitted dose curve; in most records, active means well fitted curve in the direction sought with a large enough effect; inconclusive means small, poorly fitted or top-dose-only effect, or another doubt; inactive means no such curve, though single readings can be large; an effect the other way counts as inactive or inconclusive. Potency means the concentration at half of the fitted maximal effect.

SMILES	PLK1 PBD inh	JMJD2A Tudor	G9a block	ALOX12 inh	BAZ2B inh	HP1b chromo inh
CC(=O)N1CCN(C(=O)[C@@H]2Cc3cn(Cc4cc(C)on4)c4cccc(c34)[C@H](CC(C)C)N2)CC1	nt	nt	nt	25%	nt	nt
CCOC(=O)c1c(CCl)nc2ccccc2c1-c1ccccc1	-6%	18%	?	?	-15%	93%
Cn1c(=O)c2c(-c3ccccc3)n(-c3cccc(Br)c3)cc2n(C)c1=O	-28%	nt	nt	?	nt	nt
CCn1ccnc1[C@@H]1C[C@H]2CN(Cc3cccc(Cl)c3)C(=O)[C@]23CCCN13	1%	-4%	15%	0%	-3%	22%
Cc1ccc(S(=O)(=O)NC2CCCC2)cc1C	-6%	-6%	4%[59 µM]	19%	-2%	43%
O=C(NNC(=O)c1cc2cc3ccccc3nc2s1)c1cccc(Cl)c1	-23%	50µM*	32µM*	0%	-38%	-25%
CN(Cc1ccsc1)C(=O)CCc1nnc(Cc2c[nH]c3ccccc23)o1	24µM*	45µM*	9%	-23%	-1%	-16%
COC(=O)C1CCCCN1C(=O)CCc1nnc(CCc2ccccc2OC)o1 (centres undefined)	nt	nt	nt	37%	nt	nt
O=C(CN1C(=O)/C(=C/c2ccco2)SC1=S)Nc1ccc(C(=O)O)c(O)c1	13µM*	-11%	nt	28µM*	28µM*	30%
O=C1C=C(c2cccc(Cl)c2O)C[C@@H](c2ccc(Cl)cc2)C1	-10%	-31%	22%[2.33 µM]	11µM*	?	-11%
CCN1CCN(C(=O)COCc2cc(-c3ccc4c(c3)OCO4)on2)CC1	-8%	-17%	?	-12%	-16%	20%
COc1ccc(NC(=O)c2nc[nH]c2C(=O)N[C@@H](C)c2ccccc2)cc1	-3%	?	17%[59 µM]	-24%	-8%	11%
O=C(Cc1ccc(Br)cc1)NC1CCCc2ccccc21 (centres undefined)	0%	-2%	9%	-64%	-1%	27%
Cc1ccc(C2Cn3nnc(-c4noc(-c5ccc6c(c5)OCO6)n4)c3CO2)cc1 (centres undefined)	nt	nt	nt	2%	nt	nt
Cc1ccccc1NC(=O)c1cc(-c2ccco2)nc2ccccc12	?	20µM*	nt	?	nt	?
CN(C)c1ccc(C(=O)N2CCC3(CC2)NC(=O)N(c2cccc(F)c2)N3)cc1	nt	nt	nt	5µM*	nt	nt
COc1ccc(CN2C(=O)/C(=C/c3ccncc3)SC2=S)cc1	?	50µM*	28µM*	?	8.9µM*	?
O=C(O)CSCC(=O)N1N=C2/C(=C/c3ccccc3)CCCC2C1c1ccccc1 (centres undefined)	?	-24%	50µM*	-22%	-13%	4%
Cn1c(C2CCCN2C(=O)OC(C)(C)C)n[nH]c1=S (centres undefined)	-10%	45µM*	22µM*	-10%	-7%	7%
O=CC(=O)c1ccccc1	-8%	-6%	8%[0.501 µM]	-5%	?	61%
C=CCOC(=O)C1=C[C@H](c2cn(C(C)=O)c3ccccc23)C[C@H](OCc2ccc(CO)cc2)O1	-21%	?	1%[12.7 µM]	40µM*	-35%	16%
Cc1ccc(NC(=O)CSc2nc3ccccc3n2CC(=O)N(C)C2CCCCC2)cc1C	nt	0%	7%[59 µM]	4%	?	35%
Fc1ccc(NC(=S)Nc2cccc3ccccc23)cc1	-19%	-24%	79µM*	0%	?	1%
C=CCOC(=O)C1=C[C@H](c2coc3ccccc3c2=O)[C@@H](CCCO)[C@H](OCC)O1	5%	-8%	-12%[59 µM]	-9%	-5%	15%
CCOc1cc2[nH]c(=S)n(CCN3CCCCC3CC)c(=O)c2cc1OCC (centres undefined)	-11%	-33%	56µM*	?	2%	15%
SMILES	PLK1 PBD inh	JMJD2A Tudor	G9a block	ALOX12 inh	BAZ2B inh	HP1b chromo inh
COCCn1c(SCCCc2ccccc2)nc2c1c(=O)[nH]c(=O)n2C	?	-2%	50µM*	-28%	9%	-11%
CCC(C)Sc1cccc(-c2nc3cc(C)ccn3c2NC2CCCCC2)c1 (centres undefined)	-2%	-20%	nt	?	nt	33%
CCn1nc(C(=O)OCC(=O)N(C)Cc2ccco2)c2ccccc2c1=O	nt	nt	nt	11%	nt	nt
COc1cc2c(cc1OC)C(CNC(=O)c1ccccc1C)N(C(=O)Nc1ccccc1)CC2 (centres undefined)	nt	nt	nt	23%	nt	nt
COc1ccc(CN(CCCN)c2ccc(Br)cn2)cc1	nt	-25%	nt	nt	nt	-1%
O=C(Nc1ccccc1C(=O)O)c1cccc(S(=O)(=O)Nc2ccc(Br)cc2)c1	?	-21%	13%	16µM*	-2%	-7%
COc1ccc(/C=N/n2c(-c3ccccc3)n[nH]c2=S)cc1	-18%	25µM*	1.4µM*	?	?	-16%
Nc1ccc(Oc2ccc3nc(-c4ccccc4)c(-c4ccc([N+](=O)[O-])cc4)nc3c2)cc1	-4%	?	32µM*	88%	?	-36%
COc1ccc(NC(=O)C2CCCN2C(=O)NCc2ccccc2)cc1 (centres undefined)	15µM*	14µM*	-4%[12.7 µM]	6%	3%	1%
O=c1cc(N=Nc2ccc(Cl)cc2)[nH]c(=O)[nH]1	-36%	-7%	45µM*	-10%	2%	23%
O=C(NCc1ccccc1F)c1cccs1	-6%	-15%	-2%	12%	6%	26%
COc1cccc(/C=N/Nc2nnc(C)n2N)c1O	1%	?	14%	27%	5%	42%
O=C(COc1ccc(F)cc1Br)NCC1(N2CCOCC2)CCCCC1	-7%	-7%	-5%[2.33 µM]	3%	8%	30%
Cc1cn2nc(C(=O)NCc3ccc(Br)cc3)cc2c(N2CCCC2)n1	nt	nt	nt	40%	nt	nt
Cc1ccc(S(=O)(=O)n2cccc2/C=C/[N+](=O)[O-])cc1	7.5µM*	nt	nt	35µM*	nt	nt
Cn1cc(C(=O)NCCc2ccccc2)c(=O)c2cc(S(=O)(=O)N3CCCCC3)ccc21	nt	-1%	0%[59 µM]	-8%	nt	40%
CCOc1cc(N2CCOCC2)c(OCC)cc1NC(=O)CC12CC3CC(CC(C3)C1)C2	0%	45µM*	13µM*	?	35µM*	-52%
COc1ccccc1NC(c1cccnc1)c1ccc2cccnc2c1O (centres undefined)	3µM*	22µM*	1.4µM*	?	14µM*	?
COc1ccc(Nc2nc(N)nc(CN3CCC(C)CC3)n2)cc1	-5%	-23%	20µM*	0%	-33%	7%
